The values that follow come from PubChem BioAssay (NCI).

Among the test systems are HCT-15 colon; HT29 colon; SNB-75 CNS; SNB-19 CNS; U251 CNS; PC-3 prostate; SK-MEL-5 melanoma; UACC-62 melanoma; LOX IMVI melanoma; SK-MEL-28 melanoma.
What all share (test): NCI-60 one-dose screen, 48 h (100 = growth as untreated, 0 = no growth, -100 = all killed)
What all share (details): 10 µM unless noted

About 83,000 compounds went through this panel and 20% of them were active in at least one assay; those are over-represented in the sample as a whole.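 Growth was measured after 48 h exposure to one concentration of compound in 96-well plates. Values under 10 count as active.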 A number with no mark means an inactive call. Active and inactive are the calls of the source.

As to `COc1ccccc1Nc1nnc(-c2c[nH]c3ccccc23)o1`, the growth with HCT-15 colon was 11.5%; in the test on HT29 colon, 7.44% (active); with SNB-75 CNS, 44%; with SNB-19 CNS, 43.4%; in the test with U251 CNS, 4.61% (active); in the test with PC-3 prostate, 16.4%. Besides, the growth in the test on SK-MEL-5 melanoma is -32.7% (active); in the test on UACC-62 melanoma, 22.9%; in the test on LOX IMVI melanoma it was 7.77% (active); in the test on SK-MEL-28 melanoma, 49.2%.

Consider `Cc1ccc(C(C)C)cc1Oc1cccc(-c2c(-c3ccc(C(F)(F)F)cc3)ncn2C2CCNCC2)n1`, for which the growth in the test on HCT-15 colon is -94.1% (active); with HT29 colon, -92.1% (active); in the test with SNB-75 CNS, -94.1% (active); in the test on SNB-19 CNS it was -97.2% (active); with U251 CNS, -85.3% (active); in the test with PC-3 prostate it was -92% (active). The growth in the test with SK-MEL-5 melanoma was -98.6% (active); in the test on UACC-62 melanoma, -94.1% (active); in the test with LOX IMVI melanoma, -75.8% (active); in the test on SK-MEL-28 melanoma it was -80.5% (active).

For the compound `COc1cc(C2CC(c3cc(OC)c(OC)c(OC)c3)=Nc3c(N)nc(N)nc3N2)ccc1Oc1nc(Nc2ccc(F)cc2)nc(N(C)C)n1` (stereo not given), the growth was 4.98% (active) in the test on HCT-15 colon; 7.02% (active) with HT29 colon; 55.9% in the test with SNB-75 CNS; 70.7% in the test on SNB-19 CNS; 56.4% with U251 CNS; 33.8% with PC-3 prostate. The growth with SK-MEL-5 melanoma was 36%; in the test with UACC-62 melanoma, 83.6%; in the test with LOX IMVI melanoma it was 10.3%; in the test with SK-MEL-28 melanoma, 74%.

Regarding `Cc1ccc(C2CC(c3ccc(NC(=O)Nc4ccccc4)cc3)=NN2c2ccc(S(C)(=O)=O)cc2)cc1` (stereo not given), the growth with HCT-15 colon was -84.4% (active); in the test with HT29 colon, -55.7% (active); in the test with SNB-75 CNS, 56.9%; with SNB-19 CNS, 4.8% (active); in the test with U251 CNS, -63.5% (active); in the test with PC-3 prostate, 1.02% (active). For the same compound, the growth with SK-MEL-5 melanoma was -99.9% (active); in the test with UACC-62 melanoma, -80.3% (active); in the test with LOX IMVI melanoma, -100% (active); with SK-MEL-28 melanoma, -89.4% (active).

`COc1ccc(NC(=O)Cn2c(/C=C/c3cccc(OC)c3)nc3ccccc3c2=O)cc1`: the growth with HCT-15 colon is 70.9%; in the test with HT29 colon it was 51.8%; with SNB-75 CNS, -34.5% (active); with SNB-19 CNS it was 56.4%; in the test on U251 CNS, -26.5% (active); with PC-3 prostate, 73.9%. The growth with SK-MEL-5 melanoma is 92.7%; with UACC-62 melanoma, 57.8%; in the test with LOX IMVI melanoma, 22.4%; in the test on SK-MEL-28 melanoma it was 89.3%.

Take `COc1ccc(NC2=C(I)C(=O)C(C)=C(C)C2=O)cc1`: the growth with HCT-15 colon is 64.3%; with HT29 colon, 101%; in the test with SNB-75 CNS, 86.3%; in the test on SNB-19 CNS it was 81.2%; with U251 CNS it was 25.9%; in the test on PC-3 prostate, 10.2%. Besides, the growth was -44.6% (active) in the test on SK-MEL-5 melanoma, 33.3% in the test with UACC-62 melanoma, 2.42% (active) with LOX IMVI melanoma and 52.6% with SK-MEL-28 melanoma.

Turning to `O=C(CSc1nc2sc3c(c2c(=O)n1-c1ccc(Cl)cc1)CCCC3)NNC(=O)c1ccc(F)cc1`, the growth in the test on HCT-15 colon is 91.8%; in the test with HT29 colon, 107%; with SNB-75 CNS, 76%; in the test on SNB-19 CNS it was 32%; with U251 CNS, 37.8%; with PC-3 prostate, 81.9%. In addition, the growth in the test with SK-MEL-5 melanoma is 66.9%; with UACC-62 melanoma, 41.1%; in the test on LOX IMVI melanoma, 64.2%; with SK-MEL-28 melanoma, 87%.

With `CCc1ccccc1NC(=O)N/C(N)=N/c1nc2ccccc2s1`, the growth in the test with HCT-15 colon is 0.728% (active); in the test with HT29 colon it was -25% (active); in the test on SNB-75 CNS, 3.91% (active); with SNB-19 CNS it was 9.49% (active); with U251 CNS, -18.9% (active); in the test on PC-3 prostate it was 21.8%. Moreover, the growth in the test with SK-MEL-5 melanoma is -59.1% (active); in the test on UACC-62 melanoma, 13.8%; in the test with LOX IMVI melanoma, -53.7% (active); in the test on SK-MEL-28 melanoma, 38%.

On to `O=C(NNC(=S)NC(=O)c1ccccc1)c1ccc(OCc2nc3ccc(Cl)cc3[nH]2)cc1`, for which the growth in the test on HCT-15 colon is -75.1% (active); with HT29 colon, -6.38% (active); with SNB-75 CNS, -17.8% (active); with SNB-19 CNS, -12.9% (active); in the test on U251 CNS, -71.4% (active); in the test on PC-3 prostate, 2.48% (active). The growth is -73.4% (active) in the test with SK-MEL-5 melanoma, -88.4% (active) with UACC-62 melanoma, -92.2% (active) in the test on LOX IMVI melanoma and -82.7% (active) in the test on SK-MEL-28 melanoma.

Take `COC(=O)c1cccc(Oc2ccc(NC(=O)Nc3cc(C(F)(F)F)ccc3F)cc2)c1`: the growth with HCT-15 colon was 62%; in the test on HT29 colon, 62.9%; in the test on SNB-75 CNS, -34.1% (active); in the test with SNB-19 CNS, 10.7%; in the test with U251 CNS, 40.4%; with PC-3 prostate it was 69.9%. The growth in the test with SK-MEL-5 melanoma was 94.5%; with UACC-62 melanoma, 69.6%; in the test on LOX IMVI melanoma, 79.5%; in the test with SK-MEL-28 melanoma, 88.7%.
